MazF activator = activators of E. coli MazEF toxin-antitoxin RNase; AID 504720; 350,000 compounds, 0.32% hits; P0AE70; activation, % at 20 µM; FAM/BHQ RNA-DNA oligo cleavage fluorescence, 5 h; in the data active means activation above about 50%
Target sequence (P0AE70 whole entry, looked up): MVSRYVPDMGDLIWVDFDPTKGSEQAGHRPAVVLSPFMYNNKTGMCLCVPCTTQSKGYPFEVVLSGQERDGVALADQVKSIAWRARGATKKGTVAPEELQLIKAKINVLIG
BoNT A protease = BoNT A light chain protease inhibition; multiplex microsphere protease substrate cleavage, flow cytometry; inhibition, % at 10 µM; 360,000 compounds, 0.17% hits; AID 588499
BoNT F protease = inhibitors of Botulinum neurotoxin F light chain protease; Multiplex microsphere protease cleavage assay, flow cytometry; inhibition, % at 10 µM; 360,000 compounds, 0.22% hits; in the data active means inhibition above about 35%, passing the limit was not always enough; inconclusive means no clear call, values can overlap the other calls
Anthrax LF inh2 = anthrax lethal factor protease inhibition | 360,000 compounds, 0.12% hits | P15917 | inhibition, % at 10 µM | multiplex microsphere protease cleavage assay, LF
Bead autofluor = compound fluorescence in toxin protease inhibitor counterscreen | compound autofluorescence counterscreen, microsphere flow cytometry; stronger effect = higher value | fluorescence intensity (no concentration beside the values) | 360,000 compounds, 3.1% hits | AID 624483; in the data active means fluorescence intensity above about 16000; inconclusive means no clear call, values can overlap the other calls
A number is an active result. The list is not random: actives were taken first. Their share in the collection is about 3.7%. Unless noted, no stated cut-off is given here; in the data, active means inhibition above about 30%; inconclusive means no clear call, values can overlap the other calls; inactive means below that.

What do the screens show for `Cc1ccc(NC(=O)CSc2nnc(-c3cnccn3)n2Cc2ccco2)cc1`?
MazF activator: inactive; BoNT A protease: inactive; BoNT F protease: inactive; Anthrax LF inh2: inactive; Bead autofluor: 17381

What do the screens show for `Cc1ccc2nsnc2c1S(=O)(=O)N1CCOCC1`?
MazF activator: inactive; BoNT A protease: inactive; BoNT F protease: inactive; Anthrax LF inh2: inactive; Bead autofluor: 22875

Results for Cc1ccc(OCCSc2nc3ccccc3n2CC(=O)O)c(C(C)C)c1 ?
MazF activator: inactive; BoNT A protease: inactive; BoNT F protease: inactive; Anthrax LF inh2: inactive; Bead autofluor: inactive

How did O=c1[nH]c(=O)n(-c2ccc(F)cc2)c(O)c1C=Nc1ccccc1N1CCCC1 do in these assays?
MazF activator: 206; BoNT A protease: inactive; BoNT F protease: inactive; Anthrax LF inh2: inactive; Bead autofluor: inactive

What do the screens show for `CS(=O)(=O)N1CCN(c2ccccc2NC(=O)c2cccs2)CC1`?
MazF activator: inactive; BoNT A protease: inactive; BoNT F protease: inactive; Anthrax LF inh2: inactive; Bead autofluor: inactive

Results for Cc1ccc(NC(=O)c2cc(S(=O)(=O)N3CCOCC3)cn2C)cc1Cl ?
MazF activator: inactive; BoNT A protease: inactive; BoNT F protease: inactive; Anthrax LF inh2: inactive; Bead autofluor: inactive

Results for CN1C(=O)N(C)C(NC(=O)Nc2ccccc2)C1NC(=O)Nc1ccccc1 (centres undefined) ?
MazF activator: inactive; BoNT A protease: inactive; BoNT F protease: inactive; Anthrax LF inh2: inactive; Bead autofluor: inactive

What do the screens show for `CCN1/C(=C/c2ccc3cc(C)ccc3[n+]2CC)Sc2ccc3sccc3c21`?
MazF activator: inactive; BoNT A protease: 49; BoNT F protease: inactive; Anthrax LF inh2: inactive; Bead autofluor: inactive

How did O=C(/C=C/c1ccco1)NC(=S)Nc1ccccc1N1CCOCC1 do in these assays?
MazF activator: inactive; BoNT A protease: inactive; BoNT F protease: inactive; Anthrax LF inh2: inactive; Bead autofluor: 23214

Results for O=C1CC(N2CCN(c3cccc(C(F)(F)F)c3)CC2)C(=O)N1c1ccc(F)cc1 (centres undefined) ?
MazF activator: inactive; BoNT A protease: inactive; BoNT F protease: inactive; Anthrax LF inh2: inactive; Bead autofluor: 22486

How did Cc1ccc(C)c(N2N=C(C(=O)Nc3cccnc3)CCC2=O)c1 do in these assays?
MazF activator: inactive; BoNT A protease: inactive; BoNT F protease: inactive; Anthrax LF inh2: inactive; Bead autofluor: inactive

How did O=C(N/N=C/C(Br)=C\c1ccccc1)c1n[nH]c2c1CCC2 do in these assays?
MazF activator: inactive; BoNT A protease: inactive; BoNT F protease: inactive; Anthrax LF inh2: inactive; Bead autofluor: 25111

Results for CCc1nnc(NC(=O)c2ccc(COc3ccccc3)o2)s1 ?
MazF activator: inactive; BoNT A protease: inactive; BoNT F protease: inactive; Anthrax LF inh2: inactive; Bead autofluor: 17254

Results for CC(=O)Cn1cnc2c(cnn2-c2ccc(F)cc2)c1=O ?
MazF activator: inactive; BoNT A protease: inactive; BoNT F protease: inactive; Anthrax LF inh2: inactive; Bead autofluor: inactive

What do the screens show for `CCN(CC)C(=O)CSc1nnc([C@H](CCSC)NC(=O)OC(C)(C)C)o1`?
MazF activator: inactive; BoNT A protease: inactive; BoNT F protease: inactive; Anthrax LF inh2: inactive; Bead autofluor: inactive

What do the screens show for `CC(C)Cn1ccc(=O)n(CC(C)C)c1=O`?
MazF activator: inactive; BoNT A protease: inactive; BoNT F protease: inactive; Anthrax LF inh2: inactive; Bead autofluor: inactive

How did O=C(CSc1ccc2nnc(-c3cccc(F)c3)n2n1)NCC1CCCO1 (centres undefined) do in these assays?
MazF activator: inactive; BoNT A protease: inactive; BoNT F protease: inactive; Anthrax LF inh2: inactive; Bead autofluor: 22186

How did CCN(CC)c1ccc(/C=C/c2ccc3ccc(OC)cc3[n+]2CC)cc1 do in these assays?
MazF activator: inactive; BoNT A protease: 60; BoNT F protease: inactive; Anthrax LF inh2: inactive; Bead autofluor: inactive

How did O=c1c(C(c2ccc(Cl)cc2)c2c(O)nc3n(c2=O)CCS3)c(O)nc2n1CCS2 do in these assays?
MazF activator: inactive; BoNT A protease: inconclusive; BoNT F protease: inconclusive; Anthrax LF inh2: inactive; Bead autofluor: inactive

Results for O=C(Nc1nccs1)c1ccc(COc2ccccc2)o1 ?
MazF activator: inactive

What do the screens show for `Cc1ccc(-c2nnn(CC(=O)N(CC(=O)NC(C)C)c3cnc4ccccc4c3)n2)o1`?
MazF activator: inactive; BoNT A protease: inactive; BoNT F protease: inactive; Anthrax LF inh2: inactive; Bead autofluor: inactive

How did CC(C)(NO)/C(=N\O)c1ccccc1 do in these assays?
MazF activator: inactive; BoNT A protease: inactive; BoNT F protease: inactive; Anthrax LF inh2: inactive; Bead autofluor: inactive

What do the screens show for `COc1cccc(CNC(=O)CCc2nc3cc(S(=O)(=O)N4CCOCC4)ccc3n2C)c1`?
MazF activator: inactive

What do the screens show for `CCCc1[nH]nc2c1C(c1ccc(O)c(OC)c1)C(C#N)=C(N)O2` (centres undefined)?
MazF activator: 53; BoNT A protease: inactive; BoNT F protease: inactive; Anthrax LF inh2: inactive; Bead autofluor: inactive

Results for CCOc1cc(C(=O)OCC(=O)c2c(C)[nH]c3ccccc23)ccc1OCC(=O)N1CCOCC1 ?
MazF activator: inactive; BoNT A protease: inconclusive; BoNT F protease: inactive; Anthrax LF inh2: inactive; Bead autofluor: 21648

Results for CCOC(=O)C1=C(CN2c3ccccc3CC2C)NC(=O)NC1c1ccccc1 (centres undefined) ?
MazF activator: inactive; BoNT A protease: 54.5; BoNT F protease: inactive; Anthrax LF inh2: 43.9; Bead autofluor: inactive

What do the screens show for `O=C(CCNc1ccccc1)c1cccc([N+](=O)[O-])c1`?
MazF activator: inactive; BoNT A protease: inactive; BoNT F protease: inactive; Anthrax LF inh2: inactive; Bead autofluor: 20571

How did O=C(COC(=O)c1ccc(Cl)s1)c1cc2ccccc2o1 do in these assays?
MazF activator: inactive; BoNT A protease: inactive; BoNT F protease: inactive; Anthrax LF inh2: inactive; Bead autofluor: 20753

What do the screens show for `O=C(COc1ccc(Br)cc1Cl)N1CCN(c2ncccn2)CC1`?
MazF activator: inactive; BoNT A protease: inactive; BoNT F protease: inactive; Anthrax LF inh2: inactive; Bead autofluor: inactive

Results for CC1CCC(NC(=O)C2c3ccccc3C(=O)N2CCCN2CCOCC2)CC1 (centres undefined) ?
MazF activator: inactive; BoNT A protease: inconclusive; BoNT F protease: inactive; Anthrax LF inh2: inactive; Bead autofluor: 24072

How did Cc1cc(C)n(CCc2nc(-c3ccco3)cs2)n1 do in these assays?
MazF activator: inactive; BoNT A protease: inactive; BoNT F protease: inactive; Anthrax LF inh2: inactive; Bead autofluor: 19796

How did CCN1CCc2c(sc(NC(=S)NC(=O)c3ccc(Cl)cc3)c2C(N)=O)C1 do in these assays?
MazF activator: inactive; BoNT A protease: inactive; BoNT F protease: inconclusive; Anthrax LF inh2: inactive; Bead autofluor: 16287

What do the screens show for `Cc1cccc(N2C(=O)CC(N3CCN(c4cccc(C(F)(F)F)c4)CC3)C2=O)c1` (centres undefined)?
MazF activator: inactive; BoNT A protease: inconclusive; BoNT F protease: inactive; Anthrax LF inh2: inactive; Bead autofluor: 20300

How did Cc1ccc(-n2c(O)c(C=Nc3ccc4c(c3)OCO4)c3ccccc3c2=O)cc1C do in these assays?
MazF activator: inactive; BoNT A protease: inactive; BoNT F protease: inactive; Anthrax LF inh2: inactive; Bead autofluor: 22790

Screening data from PubChem BioAssay.
